Results filed as inconclusive are left out. Activity calls are given as the source filed them. Calls come from the whole dose curve; as a rule, active = well fitted curve in the direction sought with a large enough effect; inconclusive = small, poorly fitted or top-dose-only effect, or another doubt; inactive = no such curve, though single readings can be large; an effect the other way counts as inactive or inconclusive. Where a SMILES comes first, the peptide text is derived from it.
Tests used:
[1] = qHTS to identify inhibitors of the type 1 interferon - major histocompatibility complex class I in skeletal muscle: primary screen against the NCATS Pharmaceutical Collection (AID 1347407);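 note: luminescence of HiBiT knocked into endogenous HLA-B as interferon-induced MHC class I level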
Procedure, shortened: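 HLA-B HiBiT myoblasts, dexamethasone-free growth medium + 4 ng/ml IFN-b; compounds pinned 1 h after seeding, […] from 46 uM; 24 h, 37 C, 5% CO2; lytic HiBiT detection, 10 min RT, luminescence.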

[2] = target: Protein phosphatase 1D (Homo sapiens) (UniProt O15297); test: RapidFire Mass Spectrometry qHTS Assay for Modulators of WT P53-Induced Phosphatase 1 (WIP1) (AID 1347424);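 note: amount of dephosphorylated VEPPL-S-QETFS peptide product formed by WIP1; series mostly up to about 63 µM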
Chain of Protein phosphatase 1D (Homo sapiens) (O15297 whole entry, looked up): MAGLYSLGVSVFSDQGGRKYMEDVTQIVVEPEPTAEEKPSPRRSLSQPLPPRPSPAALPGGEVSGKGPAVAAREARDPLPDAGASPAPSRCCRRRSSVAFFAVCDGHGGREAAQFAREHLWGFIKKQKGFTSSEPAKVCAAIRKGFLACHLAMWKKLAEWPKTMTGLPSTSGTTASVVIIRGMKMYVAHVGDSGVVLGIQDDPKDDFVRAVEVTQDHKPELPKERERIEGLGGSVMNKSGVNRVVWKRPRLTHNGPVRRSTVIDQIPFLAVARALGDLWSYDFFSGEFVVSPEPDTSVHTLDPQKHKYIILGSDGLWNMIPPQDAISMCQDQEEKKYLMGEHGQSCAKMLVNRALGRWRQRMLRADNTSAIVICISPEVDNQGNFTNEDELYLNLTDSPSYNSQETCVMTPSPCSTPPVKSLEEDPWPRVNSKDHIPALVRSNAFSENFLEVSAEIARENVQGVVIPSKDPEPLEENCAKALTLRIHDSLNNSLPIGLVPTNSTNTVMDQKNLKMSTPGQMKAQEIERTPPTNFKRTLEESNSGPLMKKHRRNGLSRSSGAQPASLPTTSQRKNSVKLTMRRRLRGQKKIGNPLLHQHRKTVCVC
Procedure, shortened: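 10 nM WIP1 + cpd, 1 h RT; + 2 uM VEPPL-pS-QETFS, 5 min RT; stop 0.5% formic acid; labelled product standard 1 uM; RapidFire MS. Buffer 50 mM Tris pH 7.5, 30 mM MgCl2, 1 mM TCEP.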

[3] = target: Protein phosphatase 1D (Homo sapiens) (UniProt O15297); test: Rhodamine-PBP qHTS Assay for Modulators of WT P53-Induced Phosphatase 1 (WIP1) (AID 1347425)
Procedure, shortened: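 Read-out: Rhodamine-PBP fluorescence (ex 525/em 598 nm) for released Pi, read each minute for 11 min after adding 10 uM VEPPL-pS-QETFS; signal taken as f1 minus pre-substrate f0. Enzyme 5 nM WIP1 with 1 hr room-temperature compound preincubation.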

[4] = Primary qHTS for inhibitors of La Crosse Virus (LACV) - induced cell death in SH-SY5Y cells (AID 1508616);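 note: top concentration of the series differs between compounds; higher means more rescue of cells from virus-induced death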
Procedure, shortened: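 Luminescent ATP readout (ATPLite 1step, 5 min room temperature) measured rescue from LACV-induced death after 6 days of infection at 0.01 MOI; normalized to infected DMSO wells and uninfected DMSO wells.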

[5] = target: Calcium and integrin-binding protein 1 (Homo sapiens) (UniProt Q99828); test: Primary qHTS for Identification of Calcium Integrin Binding Protein 1 (CIB1) Competitor (AID 1508620);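 note: GST tagged CIB1 binding a fluorescein labelled alphaIIb integrin peptide tracer; top concentration of the series differs between compounds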
Chain of Calcium and integrin-binding protein 1 (Homo sapiens) (Q99828 whole entry, looked up): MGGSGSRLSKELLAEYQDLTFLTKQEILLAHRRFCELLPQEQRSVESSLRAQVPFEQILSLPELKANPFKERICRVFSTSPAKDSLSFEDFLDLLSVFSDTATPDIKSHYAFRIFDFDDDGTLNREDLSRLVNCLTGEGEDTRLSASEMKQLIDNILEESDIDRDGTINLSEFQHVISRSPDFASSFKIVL
Procedure, shortened: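 CIB1-GST (1 uM final) and compound incubated 15 min at room temperature before adding FITC-alphaIIb peptide tracer (100 nM final). Competition for binding read by fluorescence polarization (ex 480, em 540) after another 15 min at room temperature.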

Measured: Potency

CC(C)C[C@@H]1[C@H](c2ccccc2)OC(=O)N1CCCN1CCCCCC1
inactive: all assays above

CCC(C(=O)OCCN1CCOC(c2ccccc2)C1C)c1ccccc1 (stereo not given)
inactive: all assays above

C#CC(C)(CC)OC(=O)c1ccccc1C(=O)O (stereo not given)
inactive: all assays above

Cc1ccccc1C(=O)N1CC/C(=N\OS(=O)(=O)O)c2ccc(Cl)cc21
inactive: all assays above

NS(=O)(=O)c1ccc(N2CCCCS2(=O)=O)cc1
inactive: all assays above

CCCCCC[C@@H](CCC)C(=O)O
inactive: all assays above

COc1cc2c(cc1OC)C(=O)CC2
inactive: all assays above

CCOCCn1c(C2CCN(CCc3ccc(C(C)(C)C(=O)O)cc3)CC2)nc2ccccc21
inactive: all assays above

NC(=O)COCCN1CCN(C(c2ccccc2)c2ccc(Cl)cc2)CC1 (stereo not given)
inactive: all assays above

CC(COc1ccccc1)NN (stereo not given)
inactive: all assays above

CCN(CC)CC(=O)Oc1ccc(NC(C)=O)cc1
inactive: all assays above

Cc1onc(-c2ccccc2)c1C(=O)Cl
inactive: all assays above

CCCCCCn1c(=O)c2c(ncn2C)n(C)c1=O
inactive: all assays above

Cc1ncc(CO)c(CO)c1O
inactive: all assays above

O=C1CC2(CCCC2)CC(=O)N1
inactive: all assays above

Cc1cccc(N(C)C(=S)Oc2ccc3c(c2)C2CCC3C2)c1 (stereo not given)
inactive: all assays above

O=C(OCCN1CCOCC1)c1cccnc1Nc1cccc(C(F)(F)F)c1
inactive: all assays above

N=C(N)c1ccc(OCCCOc2ccc(C(=N)N)cc2)cc1
inactive: all assays above

O=C(O)/C=C(\CC(=O)O)C(=O)O
inactive: all assays above

Clc1ccc2c(c1)Nc1ccccc1S2
inactive: all assays above

Nc1ccc2c(c1)CN1C(=O)c3ccccc3C1=N2
inactive: all assays above

CC(C)C(=O)OCc1cccc(OC(=O)[C@@H]2N3C(=O)[C@@H](NC(=O)Cc4ccccc4)[C@H]3SC2(C)C)c1
inactive: all assays above

O=C(OCC1(COC(=O)c2cccnc2)CCCC(COC(=O)c2cccnc2)(COC(=O)c2cccnc2)C1O)c1cccnc1
inactive: all assays above

CC1CCCCN1CCCOC(=O)c1ccc(OC2CCCCC2)cc1 (stereo not given)
inactive: all assays above

CC[C@@H]([C@H](C)O)n1ncn(-c2ccc(N3CCN(c4ccc(OC[C@@H]5CO[C@@](Cn6cncn6)(c6ccc(F)cc6F)C5)cc4)CC3)cc2)c1=O
inactive: all assays above

COC(=O)c1cc(S(N)(=O)=O)ccc1OC
inactive: all assays above

CC(C)OP(=O)(CP(=O)(OC(C)C)OC(C)C)OC(C)C
inactive: all assays above

CCCCN(CCN(CCCC)C(=O)N1CCOCC1)C(=O)N1CCOCC1
inactive: all assays above

C[C@H](N)C(=O)N[C@@H](C)C(=O)NC1[C@H]2CN(c3nc4c(cc3F)c(=O)c(C(=O)O)cn4-c3ccc(F)cc3F)C[C@@H]12 (stereo not given in full)
inactive: all assays above

O=C(NO)c1ccccc1
inactive: all assays above

CCCCCN(CCCOC)C(=O)C(CCC(=O)O)NC(=O)c1ccc(Cl)c(Cl)c1 (stereo not given)
inactive: all assays above

C=C(C)C(=O)OCC(O)CO (stereo not given)
inactive: all assays above

CN(C(=O)C(Cl)Cl)c1ccc(OC(=O)c2ccco2)cc1
inactive: all assays above

Nc1ncnc2nc[nH]c12
inactive: all assays above

CC(=O)c1cc2ccccc2s1
inactive: all assays above

C[N+]1(C)CCC(OC(=O)C(O)(c2ccccc2)C2CCCC2)C1 (stereo not given)
inactive: all assays above

CCOC(=O)N1CCC(n2c(=O)[nH]c3cc(Cl)ccc32)CC1
inactive: all assays above

CCCCC(O)/C=C(C)/C=C/C=C/C(=O)N1CCCC1=O (stereo not given)
inactive: all assays above

O=c1[nH]c(=O)n([C@H]2O[C@H](CO)[C@@H](O)[C@@H]2O)cc1/C=C\Br
inactive: all assays above

OC[C@]1(O)OC[C@@H](O)[C@H](O)[C@@H]1O
inactive: all assays above

O=C(O)CCC(=O)OC[C@@H](NC(=O)C(Cl)Cl)[C@H](O)c1ccc([N+](=O)[O-])cc1
inactive: all assays above

O=C(O)c1ccccc1S
inactive: all assays above

CCCCCOc1ccccc1/C(=C\SC)n1ccnc1
inactive: all assays above

CC(=O)N(CC(O)CO)c1c(I)c(C(=O)NCCO)c(I)c(C(=O)NCC(O)CO)c1I (stereo not given)
inactive: all assays above

Cc1ccc2ccc(Cl)cc2n1
inactive: all assays above

CN1Cc2cc(C(=O)N3CCC(C4CCNCC4)CC3)ccc2N[C@@H](CC(=O)O)C1=O
inactive: all assays above

CCC(=O)Oc1ccc2c(c1)CC[C@@H]1[C@@H]2CC[C@@]2(C)[C@H]1C[C@@H](OC(=O)CC)[C@@H]2OC(=O)CC
inactive: all assays above

COc1ccccc1N1CCN(CC(O)COc2cc(OC)c(OC)c(OC)c2)CC1 (stereo not given)
inactive: all assays above

Cc1oc(=O)oc1COC(=O)[C@@H]1N2C(=O)[C@@H](NC(=O)[C@H](N)c3ccccc3)[C@H]2SC1(C)C
inactive: all assays above

COCCOCC(OC)OC
inactive: all assays above

O=C1CC2(CCCC2)CC(=O)N1CCNCC1COc2ccccc2O1 (stereo not given)
inactive: all assays above

O=C(CS(=O)Cc1ccco1)NC/C=C\COc1cc(CN2CCCCC2)ccn1 (stereo not given)
inactive: all assays above

CC(=O)N[C@@H](CO)C(=O)N[C@@H](CC(=O)O)C(=O)N[C@@H](CCCCN)C(=O)N1CCC[C@H]1C(=O)O (Ac-SDKP-OH)
inactive: all assays above

O=S(=O)(O)c1ccc2nc(-c3ccccc3)[nH]c2c1
inactive: all assays above

CN(C)CCCOC1(Cc2ccccc2)CCCCCC1
inactive: all assays above

CCCCOC(=O)CCCCCCCCC(=O)OCCCC
inactive: all assays above

Nc1nnnn1-c1ccccc1
inactive: all assays above

CN(C)CCOC(c1ccccc1)c1ccc(Br)cc1 (stereo not given)
inactive: all assays above

CCCCCCCCCCCCCCCCCCN(C)C
inactive: all assays above

Cc1cnc(NS(=O)(=O)c2ccc(N)cc2)nc1
inactive: all assays above

Cc1cc(=O)oc2cc(O[C@@H]3SC[C@@H](O)[C@H](O)[C@H]3O)ccc12
inactive: all assays above

CC(=O)OCC(=O)[C@@]1(O)[C@H](OC(C)=O)C[C@H]2[C@@H]3CCC4=CC(=O)C=C[C@]4(C)[C@@]3(F)[C@@H](O)C[C@@]21C
inactive: all assays above

CC(=O)OCC(=O)[C@@]1(O)CCC2C3CCC4=CC(=O)CC[C@]4(C)C3[C@@H](O)C[C@@]21C (stereo not given in full)
inactive: all assays above

CC1(C)OC(=O)Nc2ccc(Br)cc21
inactive: all assays above

CC1(C)S[C@@H]2[C@H](NC(=O)C(c3ccccc3)S(=O)(=O)O)C(=O)N2[C@H]1C(=O)O (stereo not given in full)
inactive: all assays above

CCCC(CCC)(C(=O)OCC)C(=O)OCC
inactive: all assays above

COc1cc(C(=O)NC2CCCNC2)cc(OC)c1OC (stereo not given)
inactive: all assays above

CN1C(=O)c2ccccc2C1=O
inactive: all assays above
